Screens: PubChem BioAssay, National Center for Advancing Translational Sciences (NCATS)
Shown are actives, neighbours in structure and some others; about 0.44% of the full set was active somewhere.
PI4K2A block: qHTS for small molecular inhibitors of PI4K2A. Phosphatidylinositol 4-kinase type 2-alpha (Homo sapiens), Q9BTU6. purified PI4K2A, ADP-Glo luminescence, 1 h; active compounds read low. activity change, negative = inhibition, % at 76.9 µM. 420,000 tested, 0.13% active. AID 1346378, 2018; in the data active means activity change below about -50%; inconclusive means mostly about -30% to -49%;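 further: -100% = wells without enzyme as full effect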
Target sequence (Q9BTU6 whole entry, looked up): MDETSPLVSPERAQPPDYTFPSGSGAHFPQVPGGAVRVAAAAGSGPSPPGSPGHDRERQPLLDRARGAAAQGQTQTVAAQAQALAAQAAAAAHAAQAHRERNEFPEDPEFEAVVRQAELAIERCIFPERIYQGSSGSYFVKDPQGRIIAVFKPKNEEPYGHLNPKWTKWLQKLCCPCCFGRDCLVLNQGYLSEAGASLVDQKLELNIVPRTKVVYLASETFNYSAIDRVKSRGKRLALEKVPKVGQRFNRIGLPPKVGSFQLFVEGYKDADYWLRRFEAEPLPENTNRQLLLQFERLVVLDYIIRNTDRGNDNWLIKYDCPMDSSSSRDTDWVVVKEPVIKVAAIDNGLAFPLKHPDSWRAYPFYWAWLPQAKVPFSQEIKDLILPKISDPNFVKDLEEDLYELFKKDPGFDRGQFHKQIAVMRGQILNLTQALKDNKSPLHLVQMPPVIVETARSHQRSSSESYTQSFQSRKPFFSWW
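Compounds are screened against recombinant PI4K2A using PI as substrate and ATP, the latter dispensed at 300 microM. Reactions run one hour at ambient temperature before ADP-Glo detection; full inhibition defined by wells lacking enzyme.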
Giardia killer: Small Molecules that selectively kill Giardia lamblia: qHTS. Giardia lamblia trophozoite viability. activity change, % at 7.66 µM, hits read low. 340,000 tested, 0.15% active. AID 540267, 2011; in the data active means activity change below about -80%; inconclusive means between about -30% and that limit;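 further: parasites exposed to compound for two days anaerobically before the ATP read; on the % scale 0 is the no-effect control and ±100 the full control effect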
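Each well holds 100 Giardia trophozoites and compound. After two days (48 hrs) at 37 deg C in anaerobic conditions, ATP is quantified by luminescence.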
B2AR arrestin: qHTS assay of beta-arrestin-biased ligands of beta2-adrenergic receptor. Beta-2 adrenergic receptor (Homo sapiens), P07550. beta-arrestin recruitment to beta2AR, cell-based reporter. Potency, µM (highest dose often 46.1 µM), without a hit: at the top dose activation, actives largely listed as activators. 330,000 tested, 0.02% active. AID 492947, 2010;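 further: potency means the concentration at half of the fitted maximal effect; 0% = DMSO controls and full agonism = EC100 isoproterenol or metaproterenol; nearly all actives have a fitted effect of over 65% in size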
p53 reactivation: qHTS assay for re-activators of p53 using a Luc reporter; Potency, µM (highest dose often 92.2 µM), for inactives: top-dose activity change, positive = activation, most hits filed as activators; AID 504706, 2011; 320,000 tested, 0.063% active; H1299 p53-A138V BP100-luciferase reporter, luminescence, 24 h; further: potency means the concentration at half of the fitted maximal effect; % of control where 0% means no effect; nearly all actives have a fitted effect of over 45% in size
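p53-null H1299 cells stably carrying temperature-sensitive p53-A138V and a BP100-luciferase reporter were pinned with compounds (4-point, 1:5 series) and held 24 hrs at 37 deg C. Luminescence was read 10 min after detection reagent.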
Epigenetic derep: Quantitative High-Throughput Screen for Regulators of Epigenetic Control. AID 1865, 2009. Potency, µM (titrated, usually from 53.9 µM), for the others: top-dose GFP activation, most hits filed as activators. 280,000 tested, 0.2% active. murine LDR cells, GFP reporter derepression, 30 h; further: potency means the concentration at half of the fitted maximal effect; % of control where 0% means no effect; nearly all actives have a fitted effect of over 60% in size
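Derepression of a silenced CMV-GFP reporter in murine LDR cells is scored by enumerating GFP-positive cells with a laser-scanning microplate cytometer after 30 hours of treatment at 37 C.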
Pin1 inh: qHTS Assay to Find Inhibitors of Pin1 | Peptidyl-prolyl cis-trans isomerase NIMA-interacting 1 (Homo sapiens), Q13526 | Pin1 FP peptide displacement, HiFluor488, 10 min | Potency, µM (highest dose often 115 µM), for inactives: at the top dose activity, negative = inhibition, hits mostly inhibitors | 390,000 tested, 0.009% active | AID 504891, 2011; active means well fitted inhibition curve with a large enough effect in the polarisation, with a control signal flat, not every such curve was filed as active; inconclusive means small, poorly fitted or top-dose-only effect, or effect the other way, or a change in a side signal; inactive means no such curve, though single readings can be large or run the other way; the % refers to the polarisation; further: potency means the concentration at half of the fitted maximal effect; on the % scale 0 is the no-effect control and ±100 the full control effect
Target sequence (Q13526 whole entry, looked up): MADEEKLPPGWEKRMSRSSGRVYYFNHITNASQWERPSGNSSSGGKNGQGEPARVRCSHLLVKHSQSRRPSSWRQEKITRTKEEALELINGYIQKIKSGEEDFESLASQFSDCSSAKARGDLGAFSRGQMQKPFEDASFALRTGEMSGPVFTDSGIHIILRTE
* hit, by the source's call; ! = not confirmed by another sample. Unless noted, the call rests on the fitted dose curve; in most records, active means well fitted curve in the direction sought with a large enough effect; inconclusive means small, poorly fitted or top-dose-only effect, or another doubt; inactive means no such curve, though single readings can be large; an effect the other way counts as inactive or inconclusive.

What do the screens show for `O=C(CSC1=NCCS1)N1CCOCC1`?
PI4K2A block: -10.9; Giardia killer: 8.1; B2AR arrestin: 0.2%; p53 reactivation: inconclusive; Epigenetic derep: 0.0%; Pin1 inh: -2.2%

How did N#CC(C(=S)Nc1ccccc1)c1nc2ccccc2[nH]1 (stereo not drawn) do in these assays?
PI4K2A block: -4.8; Giardia killer: 5.6; B2AR arrestin: 1.78µM*; p53 reactivation: 17.7%; Epigenetic derep: inconclusive; Pin1 inh: 19.0%

How did CN(C)CCCOC1(Cc2ccccc2)CCCCCC1 do in these assays?
PI4K2A block: 3.0

Results for C/C=C(/C(=C/C)c1ccc(O)cc1)c1ccc(O)cc1 ?
PI4K2A block: 0.2; Giardia killer: 12.0; B2AR arrestin: 1.46µM*; p53 reactivation: -2.6%; Epigenetic derep: 2.1%; Pin1 inh: -10.3%

What do the screens show for `CCC(C)Nc1ccc(NC(C)CC)cc1` (stereo not drawn)?
PI4K2A block: -16.2; Giardia killer: -101.3*!; B2AR arrestin: 0.0%; p53 reactivation: -35.6%; Pin1 inh: -14.8%

Results for CC(=NCc1ccco1)c1c(C)[nH]n(-c2nc3ccccc3s2)c1=O ?
PI4K2A block: -27.2; Giardia killer: inconclusive; B2AR arrestin: -0.6%; p53 reactivation: inconclusive; Epigenetic derep: inconclusive; Pin1 inh: inconclusive

How did CCN1C(=O)/C(=C2/Sc3ccc(OC)cc3N2C)SC1=Nc1ccc(OC)cc1 do in these assays?
PI4K2A block: 1.5; Giardia killer: 3.1; B2AR arrestin: 0.1%; p53 reactivation: 3.7%; Epigenetic derep: -3.0%; Pin1 inh: 2.3%

Results for CC1CCN(S(=O)(=O)c2nnc(NC(=O)c3cccc(F)c3)s2)CC1 ?
PI4K2A block: -3.8; Epigenetic derep: 12.6µM*; Pin1 inh: -5.5%

Results for CC(=NN=C(C)c1ccc(O)cc1)c1ccc(O)cc1 ?
PI4K2A block: -10.3; Giardia killer: -0.5; Pin1 inh: -1.0%

What do the screens show for `CCCCC(=O)Nc1ccccc1C(=O)OCC(=O)c1ccc2c(c1)OCCO2`?
PI4K2A block: -0.5; Giardia killer: -2.7; B2AR arrestin: 3.4%; p53 reactivation: 44.7µM*; Epigenetic derep: -1.0%; Pin1 inh: -1.0%

Results for CC1CCN(S(=O)(=O)c2nnc(NC(=O)c3cccc(Br)c3)s2)CC1 ?
PI4K2A block: 1.6; Epigenetic derep: 0.0%; Pin1 inh: -1.6%

What do the screens show for `COc1cc(/C=C(\C#N)c2nc3ccccc3[nH]2)cc(Cl)c1OCc1ccccc1Cl`?
PI4K2A block: 6.7; Epigenetic derep: 11.2µM*; Pin1 inh: inconclusive

What do the screens show for `Nc1c(C(=O)c2ccc(Cl)cc2)sc2nsc(SCCN3CCOCC3)c12`?
PI4K2A block: 1.4; Giardia killer: -3.5; B2AR arrestin: 0.0%; p53 reactivation: -3.6%; Epigenetic derep: 20µM*; Pin1 inh: inconclusive

What do the screens show for `N#Cc1c(C(F)(F)F)cc(-c2ccccc2)nc1SCc1nc(N)nc(N2CCOCC2)n1`?
PI4K2A block: 2.4; Giardia killer: 3.0; B2AR arrestin: -0.3%; p53 reactivation: 7.7%; Epigenetic derep: 6.31µM*; Pin1 inh: inconclusive

How did CCn1nnc(NC(=S)NC(=O)c2ccc(-c3cccc(Cl)c3)o2)n1 do in these assays?
PI4K2A block: 1.0; Giardia killer: -5.6; B2AR arrestin: 17.8µM*; p53 reactivation: -0.3%; Epigenetic derep: -1.1%; Pin1 inh: 0.3%

How did NC(=S)N=Nc1c(O)n(Cc2ccc(F)cc2)c2ccccc12 do in these assays?
PI4K2A block: -6.7; Giardia killer: 9.9; B2AR arrestin: 9.2µM*; p53 reactivation: -15.4%; Epigenetic derep: inconclusive; Pin1 inh: -0.8%

How did CCS(=O)(=O)N1CCC(C(=O)NCc2ccco2)CC1 do in these assays?
PI4K2A block: -6.1; Giardia killer: 8.2; B2AR arrestin: 0.1%; p53 reactivation: -1.4%; Epigenetic derep: -1.8%; Pin1 inh: -1.8%

How did COc1ccc(CC(=O)OCn2nnc3ccccc3c2=O)cc1 do in these assays?
PI4K2A block: -56.7*; Giardia killer: 1.5; B2AR arrestin: 0.0%; p53 reactivation: 8.1%; Epigenetic derep: -3.2%; Pin1 inh: 8.8%

What do the screens show for `CC1CCCN(C(=O)c2ccc([N+](=O)[O-])o2)C1` (stereo not drawn)?
PI4K2A block: -6.1; Giardia killer: -84.3*; B2AR arrestin: -0.6%; p53 reactivation: inconclusive; Pin1 inh: -7.5%

How did C#CCCC(=O)Nc1sc2c(c1-c1nc3ccccc3s1)CCN(C(C)C)C2 do in these assays?
PI4K2A block: -5.5; Pin1 inh: inconclusive

How did O=c1[nH]c2ccccc2c(=O)n1CCCl do in these assays?
PI4K2A block: -4.6

Results for CC(=O)N1CCc2c(sc(NC(=O)CSc3ccc(F)cc3)c2-c2nc3ccccc3s2)C1 ?
PI4K2A block: -1.2; Epigenetic derep: 8.3%; Pin1 inh: inconclusive

Results for O=C(NN=C1CCCCCC1)c1cccs1 ?
PI4K2A block: -2.3; Giardia killer: -26.5; B2AR arrestin: -1.1%; p53 reactivation: 39.8µM*; Pin1 inh: -4.5%

Results for COc1cc(C(=O)Oc2c(OC)cc(C(=S)N3CCOCC3)cc2OC)cc(OC)c1OC ?
PI4K2A block: 1.7; Giardia killer: -24.2; B2AR arrestin: 0.3%; p53 reactivation: 3.7%; Pin1 inh: 0.0%

What do the screens show for `O=C(Oc1c(CN2CCOCC2)cc(Cl)c2cccnc12)c1ccccc1Cl`?
PI4K2A block: -29.9; Giardia killer: -6.3; B2AR arrestin: 3.55µM*; p53 reactivation: -0.1%; Epigenetic derep: inconclusive; Pin1 inh: 2.9%

What do the screens show for `COc1ccc(C(=O)Oc2c(CN3CCOCC3)cc(Cl)c3cccnc23)cc1`?
PI4K2A block: -0.2; Giardia killer: -12.5; B2AR arrestin: inconclusive; p53 reactivation: 2.3%; Epigenetic derep: 7.08µM*; Pin1 inh: -5.9%

What do the screens show for `CC(=O)Nc1sc2c(c1-c1nc3ccccc3s1)CCN(C(C)C)CC2`?
PI4K2A block: -4.1; Pin1 inh: inconclusive

Results for COc1cccc(C2c3c(ncn(-c4ccccc4Br)c3=N)Oc3ccc4ccccc4c32)c1 (stereo not drawn) ?
Pin1 inh: 17.6%

Results for CC(=O)Nc1sc2c(c1-c1nc3ccccc3s1)CCN(C(C)C)C2 ?
PI4K2A block: 2.0; Giardia killer: 15.7; B2AR arrestin: -1.0%; p53 reactivation: 0.8%; Epigenetic derep: 3.98µM*; Pin1 inh: inconclusive
